About 85 (0.1%) of roughly 65,000 compounds were called active. Only a selection was taken, and actives are over-represented in it overall. Unmarked numbers belong to inactive results. Cut-off read from the data, not from the text of the source: active = inhibition above about 50%; inactive = the rest.
Each compound was assayed against M-phase inducer phosphatase 2 (Homo sapiens) (UniProt P30305) (assay: inhibitors of Cdc25B phosphatase catalytic domain, primary screen, biochemical, OMFP fluorescence (AID 368)). Conditions: recombinant Cdc25B, OMFP fluorescence Ex485/Em525; hits give high values;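 compounds tested at 10 µM final in the well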.
M-phase inducer phosphatase 2 (Homo sapiens), sequence (P30305 whole entry, looked up, the tested form may be a part): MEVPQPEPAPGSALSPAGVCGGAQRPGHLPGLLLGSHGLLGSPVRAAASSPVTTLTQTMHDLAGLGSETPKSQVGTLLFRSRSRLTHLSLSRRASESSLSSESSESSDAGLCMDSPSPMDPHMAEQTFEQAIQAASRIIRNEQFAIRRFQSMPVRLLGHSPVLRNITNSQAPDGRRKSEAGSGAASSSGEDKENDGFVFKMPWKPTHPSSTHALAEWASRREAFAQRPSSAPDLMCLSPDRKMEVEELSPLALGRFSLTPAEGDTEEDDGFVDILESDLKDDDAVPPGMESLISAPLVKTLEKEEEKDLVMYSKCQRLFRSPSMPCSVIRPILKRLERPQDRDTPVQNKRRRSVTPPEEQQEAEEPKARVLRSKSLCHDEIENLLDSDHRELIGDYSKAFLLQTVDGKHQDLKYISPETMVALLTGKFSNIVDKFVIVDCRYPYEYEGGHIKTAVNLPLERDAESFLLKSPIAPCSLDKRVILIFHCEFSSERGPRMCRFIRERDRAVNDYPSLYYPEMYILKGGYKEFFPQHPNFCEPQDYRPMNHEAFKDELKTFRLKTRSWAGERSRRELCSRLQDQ
Compound `CCn1c(SCC(=O)Nc2ccccc2F)nc2c(c1=O)SC(C)C2` (stereo unspecified) has an inhibition of -15.6%. `COc1ccc(C(=O)NCc2cn3ccccc3n2)cc1` was tested, and the inhibition was 8.6%. In the case of `CCOc1ccccc1N(CC(=O)NC1CCCCC1)C(=O)CCCC(=O)Nc1ccccn1`, the inhibition was -10.5%. `Cc1cc(C(F)(F)F)nn1-c1nc(-c2ccco2)cc(C(F)(F)F)n1` gave an inhibition of -12.3%. Work on `CN1C(=O)c2ccc(NC(=O)c3c(F)c(F)c(F)c(F)c3F)cc2C1=O` yielded an inhibition of 2.43%. `CCOC(=O)c1[nH]c2c(c1C)C(=O)CC(c1ccc(N(C)C)cc1)C2` (stereo unspecified) showed an inhibition of -8.71%. Work on `CNC(=O)c1nnn(-c2ccccc2)c1C(=O)NC` yielded an inhibition of 0.211%. `O=C(O)CC(Cn1cnnn1)c1ccccc1` (stereo unspecified) was tested, and the inhibition was -6.9%. Work on `COc1ccc(OC)c(C2N(c3ccccn3)C(=O)C3CCCN32)c1` (stereo unspecified) yielded an inhibition of 6.93%. With `CCOC(=O)N1CCN(C(=O)CSc2ccc(Cl)cc2)CC1` the inhibition was 3.41%. Compound `COc1cc(-c2noc(C3CCCN(S(=O)(=O)c4cccc(Cl)c4)C3)n2)cc(OC)c1OC` (stereo unspecified) has an inhibition of 3.35%. `COc1ccc(C(=O)c2oc3ccc(Br)cc3c2NC(C)=O)cc1` gave an inhibition of 1.8%. Work on `COCCN1C(=O)c2oc3c(C)cc(C)cc3c(=O)c2C1c1cccc(O)c1` (stereo unspecified) yielded an inhibition of -0.703%. Work on `O=C(CC(NS(=O)(=O)c1ccc(Cl)cc1)c1ccco1)NC1CCCC1` (stereo unspecified) yielded an inhibition of -20.3%. `O=C(Nc1ccc(F)cc1)c1cccnc1N1CCOCC1` gave an inhibition of 0.374%. Work on `Cc1cc(C)cc(NC(=O)N2CCC(NC(=O)c3ccc(F)cc3)CC2)c1` yielded an inhibition of 5.11%. `Fc1ccccc1CCNc1nnnn1-c1ccccc1` was tested, and the inhibition was 0.973%. `O=C(Nc1ccc2c(c1)nc1n2CCCCC1)c1cc(S(=O)(=O)N2CCOCC2)ccc1Cl` was tested, and the inhibition was 7.55%. For `CCn1c(NCCc2ccc(OC)c(OC)c2)nc2c1c(=O)n(C)c(=O)n2C`, the inhibition was 7.88%. In the case of `O=S(=O)(NCc1ccccn1)c1ccc(F)cc1`, the inhibition was -7.59%. `Cc1csc(NC(=O)NC2(C(F)(F)F)Oc3ccccc3O2)n1` gave an inhibition of -7.31%. For `O=C1NC(Nc2nc3ccccc3s2)(C(F)(F)F)C(=O)N1C1CCCCC1` (stereo unspecified), the inhibition was -0.883%. `O=C(CN1C(=O)C2C3C=CC(C3)C2C1=O)NCCc1ccccc1Cl` (stereo unspecified) gave an inhibition of -3.46%. `C=CCNC(=O)CSc1nc2sc(C)c(C)c2c(=O)[nH]1` was tested, and the inhibition was -5.03%. In the case of `CC(=O)Nc1ccc(NS(=O)(=O)c2cc(C)sc2C)cc1`, the inhibition was 7.75%. With `O=C(NC1CC2CCCC(C1)N2C(=O)N1CCCCC1)C1CCCCC1` (stereo unspecified) the inhibition was 0.205%. Compound `CC(C)Oc1ccc(C(=O)Nc2cc(=O)n(C)c(=O)n2C)cc1` has an inhibition of -9.38%. `CCOC(=O)c1c(C)[nH]c(C(=O)NCc2ccccc2OC)c1C` was tested, and the inhibition was 0.611%. `COc1ccc(NS(=O)(=O)c2ccc(NC(C)=O)cc2)cc1OC` showed an inhibition of -8.27%. With `CC1(N2CCOCC2)CC2(O)C(=[N+]1[O-])CCc1nonc12` (stereo unspecified) the inhibition was -12.9%. `CC1CCCC(C)N1C(=O)CN1CCN(c2nc(-c3ccc(F)cc3)cs2)CC1` (stereo unspecified) gave an inhibition of -8.69%. For `O=C(Nc1cccc(NC(=O)N2CCN(c3ccccc3)CC2)c1)N1CCN(c2ccccc2)CC1`, the inhibition was 76.4% (active). With `CCOC(=O)C1=C(C)NC(C)=C(C(=O)OCC)C1C1=COCCO1` the inhibition was 1.59%. `COc1ccccc1NC(=O)CSc1nnc(Cn2nnc(-c3ccccc3)n2)n1-c1ccccc1` gave an inhibition of -10.9%. `Cc1cc(=O)oc(C)c1C(=O)NC1CC(C)(C)NC(C)(C)C1` was tested, and the inhibition was -30.7%. With `CC(C)OC(=O)c1sc2nc3c(cc2c1N)C(=O)CCC3` the inhibition was 15.7%. `O=C(COc1cccc(-n2cnnn2)c1)NCCC1=CCCCC1` showed an inhibition of -1.12%. With `CC(=O)Nc1ccc(S(=O)(=O)NCCc2ccccc2)cc1` the inhibition was -7.41%. In the case of `COc1ccccc1C1/C(=C(/O)c2ccc(OC(C)C)cc2)C(=O)C(=O)N1c1cc(C)on1` (stereo unspecified), the inhibition was 22%. Work on `COc1cc(OC)c(C(=O)Nc2ccc(N(C)C)cc2)cc1OC` yielded an inhibition of 4.05%. `COc1ccccc1Nc1ncnc2c1oc1ccccc12` gave an inhibition of 14.9%. `COc1cccc(N(C(=O)c2ccn[nH]2)C2(C(=O)Nc3c(C)cccc3C)CCCCC2)c1` gave an inhibition of 4.58%. Work on `Cc1cc(NS(=O)(=O)c2ccccc2)no1` yielded an inhibition of -0.238%. In the case of `O=C(CN1C(=O)C2C3C=CC(C3)C2C1=O)NCC1COc2ccccc2O1` (stereo unspecified), the inhibition was -2.93%. Work on `Cc1ccc2c(C(=O)CN3CCCC3)c(C)[nH]c2c1` yielded an inhibition of -0.2%. Work on `O=C(c1ccco1)N1CCN=C1SCc1cccc(Cl)c1` yielded an inhibition of -9.08%. `Cc1ccc(-c2csc3nnc(SCC(=O)NCc4ccco4)n23)cc1` gave an inhibition of -17.7%. `CCOC(=O)c1ccn(-c2nc(-c3ccco3)cc(C(F)(F)F)n2)n1` showed an inhibition of -12.2%. Work on `CC1CCCCC1NC(=O)CSc1nnc(N)s1` (stereo unspecified) yielded an inhibition of -11.7%. With `CCCc1cc(=O)oc2c(C)c(O)c(CN3CCCCC3)cc12` the inhibition was -7.47%. In the case of `COc1ccc(C)cc1NC(=O)c1[nH]c(C)c(C(C)=O)c1C`, the inhibition was -7.67%. Compound `CCn1c(SCC(=O)Nc2cccc(F)c2)nnc1-c1cc2cc(Br)ccc2o1` has an inhibition of -5.35%. `CC(=O)c1cc2c(cc1N)OCO2` showed an inhibition of 5.42%. Compound `O=C(O)c1cscn1` has an inhibition of 5.38%. `Cc1ccc(NC(=O)CN2CCC3(O)CCCCC3C2c2ccc3c(c2)OCO3)c(C)c1` (stereo unspecified) showed an inhibition of 5.36%. For `CC(=O)N1CCN(C(=O)Nc2cccc(C(F)(F)F)c2)CC1`, the inhibition was -11.9%. With `C=CCn1c(=N)n(CC(O)COc2ccc(OC)cc2)c2ccccc21` (stereo unspecified) the inhibition was 0.106%. With `CCn1cc(C(=O)NCC2COc3ccccc3O2)c2cc(OC)c(OC)cc2c1=O` (stereo unspecified) the inhibition was -8.97%. For `CCCOc1ccc(C2C(C(=O)c3ccc(C)o3)=C(O)C(=O)N2CCCn2ccnc2)cc1` (stereo unspecified), the inhibition was -1.79%. `CCN(CC)C(=O)C1CCC(C)(C(=O)O)C1(C)C` (stereo unspecified) gave an inhibition of -11.3%. With `O=C(Nc1nc2cc3c(cc2s1)OCCO3)c1cccc(S(=O)(=O)N2CCOCC2)c1` the inhibition was -3.84%. In the case of `CCCOP(=O)(c1ccc(N(C)C)cc1)C(O)c1cc(OC)c(OC)c(OC)c1` (stereo unspecified), the inhibition was -0.929%. In the case of `COc1ccc(C(=O)NCCc2ccc(S(N)(=O)=O)cc2)cc1OC`, the inhibition was -4.01%. `O=C(O)CSC(NC(=O)c1cccnc1)(C(F)(F)F)C(F)(F)F` was tested, and the inhibition was -2.28%. For `CCc1c(C)n([O-])c2c([n+]1=O)CCCCC2`, the inhibition was -6.36%. Compound `CCOC(=O)c1cccc(NC(=O)C2CCCN(S(=O)(=O)c3cnc[nH]3)C2)c1` (stereo unspecified) has an inhibition of -1.24%. In the case of `CC(C)Cc1cc(C(=O)NCCc2ccccc2)no1`, the inhibition was -7.12%. `O=C(c1ccc(S(=O)(=O)N2CCOCC2)cc1)N1CCN(c2ccccc2)CC1` showed an inhibition of 1.6%. `O=C(O)[C@@H]1CCCN1c1ncnc2sc3c(c12)CCC3` showed an inhibition of 1.46%. `Cc1noc(/C=C/N(C)C)c1S(=O)(=O)N1CCCC(C(=O)NCc2ccco2)C1` (stereo unspecified) showed an inhibition of -8.56%. `O=C(CSc1nnc(-c2cccnc2)n1Cc1ccco1)c1ccc(Cl)c(Cl)c1` showed an inhibition of 8.97%. `c1ccc(CSc2nnc(-c3ccco3)n2Cc2ccccc2)cc1` gave an inhibition of -11.9%. `Cc1nc(Nc2ccc3c(c2)OCCO3)c2nnn(Cc3ccccc3Cl)c2n1` was tested, and the inhibition was -17.1%. In the case of `CC1(C)CC(O)C(CCC(O)c2ccccc2)C(C)(C)N1` (stereo unspecified), the inhibition was -23.8%. Work on `COc1ccc(-c2nc3n(c2Br)CCC3)cc1` yielded an inhibition of 2.84%. `Cc1noc(C)c1C(=O)NC(C)c1ccc2c(c1)OCO2` (stereo unspecified) showed an inhibition of -2.76%. `CCCN1CCN(CCCNC(=O)CN2C(=O)COc3ccccc32)CC1` gave an inhibition of -2.33%. `CCC(=O)Nc1cccc(NC(=O)CSc2nnnn2C2CCCC2)c1` gave an inhibition of -2.8%. `CCn1ncc(C2=NOC(C(=O)N3CCN(c4ccccc4)CC3)C2)c1C` (stereo unspecified) showed an inhibition of -17.4%. With `CC(C)(C)Oc1ncc(Br)c(OC(C)(C)C)n1` the inhibition was -14.4%. `C=CCNC(=O)C1CC=CCC1C(=O)O` (stereo unspecified) was tested, and the inhibition was -12.3%. With `COC(=O)c1c(NC(=O)c2cccs2)sc2c1CCCC2` the inhibition was -11.6%. For `O=S(=O)(/C=C/c1ccccc1)NCCc1ccccn1`, the inhibition was 102% (active). Compound `O=C(Cc1ccccc1)n1nc(-c2ccccc2)nc1NCc1ccco1` has an inhibition of -11.6%. `CC(Nc1nc(N2CCCC2)nc2ccccc12)c1ccccc1` (stereo unspecified) gave an inhibition of -6.08%. `O=c1cc(CSc2ccc(Cl)cc2)nc(N2CCOCC2)[nH]1` was tested, and the inhibition was 7.35%. In the case of `CCC1SC2=NCCN2C1(O)c1ccc(Cl)cc1` (stereo unspecified), the inhibition was 1.15%. `CCOc1ccc(CCNC(=O)C(CC)n2nc(C)n3c(cc4sccc43)c2=O)cc1OCC` (stereo unspecified) was tested, and the inhibition was -12.3%. With `CCCOc1ccc(CN(CCO)CCO)cc1C(=O)OC` the inhibition was 1.99%. For `CCOC(=O)C1CCCN(C(=O)C2CCN(c3nnc(-n4cccc4)s3)CC2)C1` (stereo unspecified), the inhibition was 6.02%. `O=C(CCCn1c(=O)oc2ccccc21)Nc1cccnc1` gave an inhibition of -11.7%. With `COc1ccc(S(=O)(=O)N(CCCN2CCCC2=O)Cc2cc3c(C)ccc(C)c3[nH]c2=O)cc1` the inhibition was 4.58%. `Cc1nn(Cc2ccc(Cl)c(Cl)c2)c(C)c1NC(=O)c1cc(C2CC2)on1` gave an inhibition of -9.41%. Compound `O=C(Nc1cccc(C(=O)N2CCCC2)c1)c1ccccc1` has an inhibition of -4.63%. With `Cc1cccc(OCc2nnc(SCc3nc4cc(C(F)(F)F)ccc4c(=O)[nH]3)o2)c1` the inhibition was 4.99%. In the case of `COc1ccc(-n2nc3c(c2NC(=O)Cc2cccc(C)c2)CS(=O)C3)cc1` (stereo unspecified), the inhibition was -6.02%.
